High-throughput results (PubChem)
Apoferritin bind = candidate novel general anesthetic via apoferritin binding. P02791. apoferritin/1-aminoanthracene competitive binding, fluorescence. Potency, µM (highest dose often 77.5 µM), without a hit: top-dose activity change, negative = displacement, usual class: inhibitors. 350,000 tested, 0.074% active. AID 485281; also: potency is read from the fitted curve at half-maximal effect; % is scaled to controls: 0 for no effect and ±100 for the full control effect; nearly all actives have a fitted effect of over 20% in size
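In PBS, apoferritin at 10 uM is loaded with 1-AMA from a 50% saturated solution. After 10 min of compound exposure at ambient temperature, reduced 535 nm fluorescence indicates probe displacement.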
MmCpn inh = blocks the Methanococcus maripaludis chaperonin Mm-Cpn; Potency, µM (highest dose often 76.9 µM), without a hit: at the highest dose activity, negative = inhibition, actives largely listed as inhibitors; 330,000 tested, 0.031% active; AID 504842; purified Mm-Cpn ATPase, ADP Transcreener TR-FRET; also: potency is read from the fitted curve at half-maximal effect; % is scaled to controls: 0 for no effect and ±100 for the full control effect; nearly all actives have a fitted effect of over 80% in size
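ATP (10 uM final) was added to archaeal chaperonin (25 nM final) after 10 min exposure to test compound at 37°C; after 30 min further incubation, ADP was detected by competitive TR-FRET.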
ERG-DNA inh = ERG Ets/DNA interaction inhibition | P11308 | 370,000 tested, 0.028% active | Potency, µM (series often up to 76.9 µM), for the others: at the highest dose FP activity, negative = inhibition, hits mostly inhibitors | fluorescence polarization, His-ERG Ets domain / labelled DNA; active = well fitted inhibition curve with a large enough effect in the polarisation, with a control signal flat; inconclusive = small, poorly fitted or top-dose-only effect, or effect the other way, or a change in a side signal; inactive = no such curve, though single readings can be large or run the other way; the % refers to the polarisation;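 also: polarization taken with two DNA probes labelled with fluorescein and Texas red; potency is read from the fitted curve at half-maximal effect; % of control where 0% means no effect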
Target sequence (P11308 whole entry, looked up, the tested form may be a part): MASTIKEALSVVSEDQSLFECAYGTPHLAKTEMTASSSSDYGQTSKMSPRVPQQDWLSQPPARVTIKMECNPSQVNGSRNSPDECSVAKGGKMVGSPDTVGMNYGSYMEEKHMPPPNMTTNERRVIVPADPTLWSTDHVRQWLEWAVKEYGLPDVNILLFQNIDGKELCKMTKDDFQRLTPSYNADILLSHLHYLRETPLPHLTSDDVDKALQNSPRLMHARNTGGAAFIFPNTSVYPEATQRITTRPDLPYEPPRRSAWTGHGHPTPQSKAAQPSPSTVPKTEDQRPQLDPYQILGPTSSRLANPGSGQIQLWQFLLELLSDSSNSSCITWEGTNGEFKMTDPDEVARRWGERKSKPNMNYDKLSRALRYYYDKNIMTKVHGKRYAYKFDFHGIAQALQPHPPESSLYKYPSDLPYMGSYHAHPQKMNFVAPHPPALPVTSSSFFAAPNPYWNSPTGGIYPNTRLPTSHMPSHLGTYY
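His-tagged ERG Ets domain (1 uM in the protein solution; 300mM KCl, 50mM Tris-HCl, 1mM EDTA, 1mM DTT, pH 7.5) received compound, then a probe mix of 5 nM fluorescein-DNA and 100nM Texas-615-DNA. Fluorescence polarization was read for both dyes.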
CCT chaperon mod = modulators of cytosolic chaperonin (CCT/TRiC) activity | purified chaperonin ATPase assay, HTRF ADP detection, 30 min | activity change, % (concentration not given with the values), hits read low | 360,000 tested, 0.3% active | AID 651819; in the data active = activity change below about -30%; also: % is scaled to controls: 0 for no effect and ±100 for the full control effect
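Nucleotide hydrolysis assay: TRiC at 20–40 nM final (set by batch activity) with 10 uM ATP, 30 min at 37 °C, in presence of 76 uM compound. Detection by competitive ADP HTRF, 30 min ambient.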
* = called active by the depositor; ? = inconclusive; · = not tested or not shown. Most compounds without a hit are left out; they make up all but 0.39% or so of the library. Unless noted, calls follow the shape of the dose curve; as a rule, active = well fitted curve in the direction sought with a large enough effect; inconclusive = small, poorly fitted or top-dose-only effect, or another doubt; inactive = no such curve, though single readings can be large; an effect the other way counts as inactive or inconclusive.

SMILES	Apoferritin bind	MmCpn inh	ERG-DNA inh	CCT chaperon mod
Cc1ccc(-c2nnc(N3CCC(C)CC3)c3ccccc23)cc1C	?	-2%	7%	-43*
COc1ccc(NC(=O)C(NC(=O)/C=C\c2ccc3c(c2)OCO3)c2ccc(C)cc2)cc1 (configuration not stated)	-2%	·	5%	·
COc1cc2sc(-c3ccccc3OC)c(-c3ccc(OCCN4CCOCC4)cc3)c2cc1OC	·	45µM*	6%	2
CCS(=O)(=O)N1CCN(c2ccccc2)CC1	-11%	1%	7%	-40*
O=C(c1cncc(Br)c1)N1CCN(c2ccc(N3CCOCC3)nn2)CC1	48%	-1%	-5%	-37*
COC(=O)/C=C1\N/C(=N\c2nc(C)cc(C)n2)N(c2ccccc2)C1=O	3%	-1%	13%	-38*
Cc1ccc(C(=O)O)cc1NC(=O)c1cccs1	40%	-4%	3%	-2
CCOC(=O)C1C(=O)CC(C)(O)C(C(=O)OCC)C1c1ccc(OC)cc1 (configuration not stated)	-8%	·	-6%	-32*
C=CCOc1c(Cl)cc(CNc2ccc(N(C)C)cc2)cc1OC	?	16µM*	-21%	-9
CCOC1(/N=C(\C)NS(=O)(=O)c2ccc(Cl)cc2)C(C)=CC(=O)C=C1C	-9%	1%	1%	-71*
NC1(C(=O)O)CCc2cc(P(=O)(O)O)ccc21 (configuration not stated)	-18%	·	·	·
COc1ccc(-n2nc3c(c2NC(=O)COc2ccccc2)CS(=O)(=O)C3)cc1	-1%	1%	-6%	-1
C=CCN(CC=C)S(=O)(=O)c1ccc(NC(=S)NC(=O)c2ccc(-c3ccccc3)cc2)cc1	?	1%	3%	-2
COc1ccc2c3c(cccc13)C(=O)CC2	64%	-1%	28µM*	-4
O=C(CNC(=O)c1ccc(Cl)cc1Cl)OCC(=O)c1ccc2c(c1)OCCO2	14µM*	-1%	-2%	-6
CN1C(=O)C[C@H](C(=O)O)[C@@H]1c1cccnc1	2%	·	·	·
CCC(=O)N1CCc2cc(S(=O)(=O)CCC(=O)NCc3ccccc3OC)ccc21	-7%	?	2%	-57*
Cc1cccc(N2CCN(C(=O)Cn3c(=O)c4cccn4c4ccc(F)cc43)CC2)c1C	1%	·	-5%	·
COc1ccc(-c2ccc3c(c2)S(=O)(=O)c2cccc(C(=O)N4CCN(c5ccccn5)CC4)c2C3=O)cc1OC	·	·	·	-32*
Cc1cc(C)c(SSc2nnnn2-c2ccccc2)c(C)c1	·	·	·	-38*
COC(=O)c1ccc(/C=N/OCC(=O)NC2CCCCCCC2)cc1	7.9µM*	-7%	-2%	-2
O=C(COC(=O)/C=C/c1ccc(OC(F)F)cc1)NC1CCCC1	·	-1%	-3%	-117*
COc1ccc2c(-c3ccc(OCCN4CCOCC4)cc3)c(-c3ccccc3OC)sc2c1	·	32µM*	-6%	-1
Cc1cc(C)cc(N(C)S(=O)(=O)c2nnc(NC(=O)COc3ccc(C)c(C)c3)s2)c1	-14%	·	1%	·
CC(C)(C)C1CCc2onc(C(=O)Nc3cccc(O)c3)c2C1 (configuration not stated)	?	-4%	·	·
CC(=O)Nc1ccc(Oc2ccc([N+](=O)[O-])cc2Cl)cc1	16µM*	-1%	3%	-4
O=C(Cn1cc(S(=O)(=O)Cc2cccc(Cl)c2)c2ccccc21)NCc1ccccc1Cl	-10%	·	3%	·
CCN(C(=O)COC(=O)/C(=C/c1ccccc1)n1nnnc1C)C1CCCCC1	·	-1%	-15%	-88*
CC1(C)CC(=O)c2c(Cc3ccccc3)noc2C1	?	2%	-6%	-3
CCOc1ccc(NC(=O)CN(C)C(=O)CCNC(=O)c2ccccc2Cl)cc1OCC	·	-3%	8%	-44*
